# Test results from PubChem BioAssay (Tox21).
# A number with no mark means an inactive call. Records with an inconclusive call do not appear. Where a call stands in place of a potency, no number is given. Calls of active or inactive are those of the source. Unless noted, calls follow the shape of the dose curve; as a rule, active = well fitted curve in the direction sought with a large enough effect in the repeat runs; inconclusive = weak or mixed curves; inactive = no such curve, though single readings can be large; an effect the other way counts as inactive or inconclusive.
# Experiments:
# [1] = qHTS assay to identify small molecule agonists of the estrogen related receptor (ERR) signaling pathway from Tox21 library (AID 1224849; calls by dose curve; also: nearly all actives have a fitted effect of over 15% in size)
# Procedure, shortened: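 Six hours post-seeding at 37 C/5% CO2, ERR cells receive DMSO-solubilised compounds; after 18 h at 37 C, ONE-Glo reagent is applied and luminescence recorded.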
# [2] = qHTS RealTime-Glo MT Cell Viability Assay in HepG2 cells - 24 hour (AID 1224867); also: nearly all actives have a fitted effect of over 50% in size
# Procedure, shortened: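 Luminescence read-out: viable HepG2 cells reduce a prosubstrate to a NanoLuc substrate, giving a signal proportional to live cell number. Reads taken at 0, 8, 16, 24, 32 and 40 h of compound exposure at 37 C.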
# [3] = qHTS RealTime-Glo MT Cell Viability Assay in HEK293 cells - 32 hour (AID 1224868); also: nearly all actives have a fitted effect of over 50% in size; also: potency is read from the fitted curve at half-maximal effect; as to activity change, negative = cytotoxic: top concentration of the series differs between compounds
# Procedure, shortened: (§1)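 Nonlytic real-time viability readout: viable cells convert prosubstrate to NanoLuc substrate, giving luminescence proportional to live cell number. HEK293, 600 cells/well, compound added after 5 h, continuous culture at 37 C.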
# [4] = A CellTox Green Cytotoxicity Assay to monitor cytotoxicity in HEK293 cells - 0 hour (AID 1224869); also: nearly all actives have a fitted effect of over 50% in size
# Procedure, shortened: (§2)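 Seeding of HEK293 cells together with cytotoxicity dye preceded a 5 h incubation at 37 C/5% CO2. Test compounds in DMSO were then added and fluorescence monitored across 40 h.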
# [5] = qHTS RealTime-Glo MT Cell Viability Assay in HepG2 cells - 40 hour (AID 1224870); also: nearly all actives have a fitted effect of over 50% in size
# Procedure, shortened: (§3)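 HepG2 cells mixed with RealTime-Glo MT reagents (NanoLuc plus cell-permeant prosubstrate) were seeded at 600 cells/well, incubated 5 h at 37 C/5% CO2, then pinned with compounds in DMSO; nonlytic luminescence tracked viability during 40 h treatment.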
# [6] = A CellTox Green Cytotoxicity Assay to monitor cytotoxicity in HEK293 cells - 40 hour (AID 1224871); also: nearly all actives have a fitted effect of over 45% in size
# Procedure, shortened: as §2
# [7] = qHTS RealTime-Glo MT Cell Viability Assay in HEK293 cells - 16 hour (AID 1224872); also: nearly all actives have a fitted effect of over 50% in size; also: potency is read from the fitted curve at half-maximal effect; as to activity change, negative = cytotoxicity: top concentration of the series differs between compounds
# Procedure, shortened: as §1
# [8] = qHTS RealTime-Glo MT Cell Viability Assay in HepG2 cells - 8 hour (AID 1224873); also: nearly all actives have a fitted effect of over 55% in size
# Procedure, shortened: as §3
# [9] = A CellTox Green Cytotoxicity Assay to monitor cytotoxicity in HEK293 cells - 24 hour (AID 1224875); also: series mostly up to about 77 µM; nearly all actives have a fitted effect of over 45% in size
# Procedure, shortened: as §2
# [10] = qHTS RealTime-Glo MT Cell Viability Assay in HEK293 cells - 40 hour (AID 1224874); conditions: RealTime-Glo luminescence; max response: stronger effect = lower value; also: nearly all actives have a fitted effect of over 50% in size; also: potency is read from the fitted curve at half-maximal effect
# Procedure, shortened: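 Tox21 screen in HEK293 using RealTime-Glo MT chemistry, with cells and reagent co-dispensed. Luminescence proportional to viable cell number was captured at intervals during 40 h compound exposure at 37 C.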
structure (smiles),measurement,setting,value
CCCCCC1CCCC(=O)O1 (centres undefined),outcome,[1],inactive
same,outcome,[2],inactive
same,Potency,[3],inactive
same,Potency,[4],inactive
same,outcome,[5],inactive
same,Potency,[6],inactive
same,Potency,[7],inactive
same,outcome,[8],inactive
same,Potency,[9],inactive
CC(C)(C)NCCO,outcome,[1],inactive
same,outcome,[2],inactive
same,Potency,[3],inactive
same,Potency,[4],inactive
same,outcome,[5],inactive
same,Potency,[6],inactive
same,Potency,[7],inactive
same,outcome,[8],inactive
OC[C@@H](O)[C@H](O)[C@@H](O)[C@@H](O)CO,outcome,[1],inactive
same,outcome,[2],inactive
same,Potency,[3],inactive
same,Potency,[4],inactive
same,outcome,[5],inactive
same,Potency,[6],inactive
same,Potency,[7],inactive
same,outcome,[8],inactive
same,max response,[10],0.901%
same,Potency,[9],inactive
CC(C)(c1ccc(Oc2ccc3c(c2)C(=O)OC3=O)cc1)c1ccc(Oc2ccc3c(c2)C(=O)OC3=O)cc1,outcome,[1],inactive
same,outcome,[2],inactive
same,Potency,[3],inactive
same,Potency,[4],inactive
same,outcome,[5],inactive
same,Potency,[6],inactive
same,Potency,[7],inactive
same,outcome,[8],inactive
same,max response,[10],19.4%
same,Potency,[9],inactive
C=CCOc1c(Br)cc(C(C)(C)c2cc(Br)c(OCC=C)c(Br)c2)cc1Br,outcome,[1],inactive
same,outcome,[2],inactive
same,Potency,[3],inactive
same,Potency,[4],inactive
same,outcome,[5],inactive
same,Potency,[6],inactive
same,Potency,[7],inactive
same,outcome,[8],inactive
same,max response,[10],14.4%
same,Potency,[9],inactive
C[CH2][Ge]([Cl])([CH2]C)[CH2]C,outcome,[1],inactive
same,outcome,[2],inactive
same,Potency,[3],inactive
same,Potency,[4],inactive
same,outcome,[5],inactive
same,Potency,[6],inactive
same,outcome,[8],inactive
same,max response,[10],1.99%
same,Potency,[9],inactive
CCc1nccnc1C,outcome,[1],inactive
same,outcome,[2],inactive
same,Potency,[3],inactive
same,Potency,[4],inactive
same,outcome,[5],inactive
same,Potency,[6],inactive
same,Potency,[7],inactive
same,outcome,[8],inactive
same,max response,[10],6.93%
same,Potency,[9],inactive
Cc1ccccc1OCC1CO1 (centres undefined),outcome,[1],inactive
same,outcome,[2],inactive
same,Potency,[3],inactive
same,Potency,[4],inactive
same,outcome,[5],inactive
same,Potency,[6],inactive
same,Potency,[7],inactive
same,outcome,[8],inactive
same,max response,[10],-1.66%
CCS(=O)(=O)CCn1c([N+](=O)[O-])cnc1C,outcome,[1],inactive
same,outcome,[2],inactive
same,Potency,[3],inactive
same,Potency,[4],inactive
same,outcome,[5],inactive
same,Potency,[6],inactive
same,Potency,[7],inactive
same,outcome,[8],inactive
same,max response,[10],-0.732%
CCNC(=O)NCCCOc1cccc(CN2CCCCC2)c1,outcome,[1],inactive
same,outcome,[2],inactive
same,Potency,[3],inactive
same,Potency,[4],inactive
same,outcome,[5],inactive
same,Potency,[6],inactive
same,Potency,[7],inactive
same,outcome,[8],inactive
same,max response,[10],-3.36%
same,Potency,[9],inactive
Oc1ccccc1Cc1ccccc1O,outcome,[1],inactive
same,outcome,[2],inactive
same,outcome,[5],inactive
same,Potency,[6],inactive
same,outcome,[8],inactive
same,Potency,[9],inactive
CCC(C)(CCC(C)C)C(=O)[O-].CCC(C)(CCC(C)C)C(=O)[O-].[Zn+2] (centres undefined),outcome,[1],inactive
same,outcome,[2],inactive
same,Potency,[3],inactive
same,outcome,[5],inactive
same,Potency,[7],inactive
same,outcome,[8],inactive
same,max response,[10],0.868%
same,Potency,[9],inactive
Nc1nc(=O)n([C@@H]2O[C@H](CO)[C@@H](O)[C@@H]2F)cc1I,outcome,[2],inactive
same,Potency,[3],inactive
same,Potency,[4],inactive
same,outcome,[5],inactive
same,Potency,[6],inactive
same,Potency,[7],inactive
same,outcome,[8],inactive
same,max response,[10],3.93%
same,Potency,[9],inactive
CC1CCC(C(C)(C)S)C(=O)C1 (centres undefined),outcome,[2],inactive
same,Potency,[3],3.09 µM (active)
same,Potency,[4],inactive
same,outcome,[5],inactive
same,Potency,[6],inactive
same,Potency,[7],6.92 µM (active)
same,outcome,[8],inactive
same,Potency,[10],3.09 µM (active)
C=COCCOCCOC=C,outcome,[2],inactive
same,Potency,[3],inactive
same,Potency,[4],inactive
same,outcome,[5],inactive
same,Potency,[6],inactive
same,Potency,[7],inactive
same,outcome,[8],inactive
NS(=O)(=O)c1cc2c(cc1Cl)NC(CC1CCCC1)NS2(=O)=O (centres undefined),outcome,[2],inactive
same,Potency,[3],inactive
same,Potency,[4],inactive
same,outcome,[5],inactive
same,Potency,[6],inactive
same,Potency,[7],inactive
same,outcome,[8],inactive
same,max response,[10],5.55%
Cc1cccc(Nc2ccncc2S(=O)(=O)NC(=O)NC(C)C)c1,outcome,[2],inactive
same,Potency,[3],inactive
same,Potency,[4],inactive
same,outcome,[5],inactive
same,Potency,[6],inactive
same,Potency,[7],inactive
same,outcome,[8],inactive
same,max response,[10],-1.39%
same,Potency,[9],inactive
CCCCCCCCCCC,outcome,[2],inactive
same,Potency,[3],inactive
same,Potency,[4],inactive
same,outcome,[5],inactive
same,Potency,[6],inactive
same,Potency,[7],inactive
same,outcome,[8],inactive
same,max response,[10],-0.764%
CCCOC(=O)CCCCC(=O)OCCC,outcome,[2],inactive
same,Potency,[3],inactive
same,Potency,[4],inactive
same,outcome,[5],inactive
same,Potency,[6],inactive
same,Potency,[7],inactive
same,outcome,[8],inactive
same,max response,[10],-4.84%
CN(C1CCCCC1)S(=O)(=O)c1ccccc1N,outcome,[1],inactive
same,outcome,[5],inactive
same,Potency,[6],inactive
same,outcome,[8],inactive
same,Potency,[9],inactive
Cc1cccc(NC(=S)N(C)C)c1,outcome,[1],inactive
same,Potency,[3],inactive
same,Potency,[4],inactive
same,outcome,[5],inactive
same,Potency,[6],inactive
same,Potency,[7],inactive
same,outcome,[8],inactive
same,Potency,[9],inactive
FC(F)(F)/C(=N\OCC1OCCO1)c1ccc(Cl)cc1,outcome,[2],inactive
same,Potency,[3],inactive
same,Potency,[4],inactive
same,outcome,[5],inactive
same,Potency,[6],inactive
same,Potency,[7],inactive
same,outcome,[8],inactive
same,max response,[10],3.42%
same,Potency,[9],inactive
Nc1ccc(/C=C/c2ccc(N)cc2S(=O)(=O)O)c(S(=O)(=O)O)c1,"activity change, negative = cytotoxicity",[2],2.78% [at 0.29 µM]
same,"activity change, negative = cytotoxic",[3],0.295% [at 0.29 µM]
same,cytotoxicity,[4],5.28% [at 0.29 µM]
same,"activity change, negative = cytotoxic",[5],0.506% [at 0.29 µM]
same,cytotoxicity increase,[6],-0.161% [at 0.29 µM]
same,"activity change, negative = cytotoxicity",[7],2.56% [at 0.29 µM]
same,"viability change, negative = cytotoxic",[8],5.84% [at 0.29 µM]
same,max response,[10],2.9%
CCCCCN(CCCOC)C(=O)C(CCC(=O)O)NC(=O)c1ccc(Cl)c(Cl)c1 (centres undefined),outcome,[1],inactive
same,Potency,[3],inactive
same,Potency,[4],inactive
same,outcome,[5],inactive
same,outcome,[8],inactive
same,max response,[10],-0.0123%
same,Potency,[9],inactive
CN(C)CCOCCN(C)CCO,outcome,[2],inactive
same,Potency,[3],inactive
same,Potency,[4],inactive
same,outcome,[5],inactive
same,Potency,[6],inactive
same,Potency,[7],inactive
same,outcome,[8],inactive
same,max response,[10],-7.32%
CCN(CCC#N)c1ccccc1,outcome,[2],inactive
same,Potency,[3],inactive
same,Potency,[4],inactive
same,outcome,[5],inactive
same,Potency,[6],inactive
same,Potency,[7],inactive
same,outcome,[8],inactive
same,max response,[10],2.36%
same,Potency,[9],inactive
